Tests used:
[1] = tested on: Human papillomavirus type 1a protein E7 (residues 44-93); test: small molecules binding HPV E7 44-93 – biochemical, small-molecule microarray, residues 44-93, 635 nm fluorescence, primary screen (AID 1108); details: fluorescence 635 nm, higher = more signal;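 note: E7 fragment applied at 1 µg/mL in TBST for 1 h at 4 C; score combines spot fluorescence with its signal to noise ratio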
[2] = hepatitis C replication reporter changes, two-sided – Huh7 cells, luciferase reporter, HCV replication inhibitor project, primary screen (AID 1109); details: Huh7 HCV replicon luciferase reporter, 48 h; higher = more signal;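 note: huh7 hepatoma cells harbouring a luciferase neomycin HCV replicon reporter; luciferase luminescence as measure of HCV replicon replication; test concentration not given here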
[3] = target: Left-right determination factor 2 (Homo sapiens) (UniProt O00292); test: small molecules binding LEFTY2 protein – biochemical, small-molecule microarray, 635 nm fluorescence scan, primary screen (AID 1110); details: higher = more signal
[4] = target: Calmodulin-1 (Homo sapiens) (UniProt P0DP23); test: small molecules binding calmodulin-1 with EGTA – biochemical, small-molecule microarray, Cy5-labelled CALM1, profiling panel (AID 1111); details: Cy5-CALM1 binding fluorescence, higher = more signal;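 note: labelled calmodulin applied in Tris saline Tween buffer holding calcium plus EGTA and DTT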
[5] = target: Calmodulin-1 (Homo sapiens) (UniProt P0DP23); test: small molecules binding Ca-loaded calmodulin-1 – biochemical, small-molecule microarray, Cy5-labelled CALM1, plus calcium, artefact control for SMM control-protein annotation, profiling panel (AID 1112); details: Cy5-CALM1 binding fluorescence, higher = more signal;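 note: score merges spot fluorescence with signal to noise from triplicate slides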
[6] = probe aWnt5a binding to arrayed compounds – biochemical, biotinylated probe, 635/667 nm fluorescence, primary screen (AID 1113); details: small-molecule microarray, higher = more signal;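 note: score merges 667 nm fluorescence intensity with signal-to-noise per printed feature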
[7] = probe aShh binding to arrayed compounds – biochemical, biotinylated probe, 635/667 nm fluorescence, primary screen (AID 1114); details: small-molecule microarray, higher = more signal;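 note: probe is biotin-labelled aShh protein from a stem cell growth factor screen; measures binding of labelled protein to compounds printed on the slide; score merges feature fluorescence at 667 nm with signal-to-noise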
[8] = probe aNog binding to arrayed compounds – biochemical, biotinylated probe, 635/667 nm fluorescence, primary screen (AID 1115); details: small-molecule microarray, higher = more signal;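 note: probe is biotinylated aNog protein used at 0.15 µg/mL for 1 h at 4 C; z-score combines 667 nm fluorescence of each spot with its signal to noise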
[9] = target: Torsin-1A-interacting protein 1 (Homo sapiens) (UniProt Q5JTV8); test: compound microarray binding of lysate hLAP1 – cell lysate, small-molecule microarray, COS7 lysate, 635/667 nm fluorescence, primary screen (AID 1116); details: 635 nm fluorescence, higher = more signal
[10] = target: Alpha-bungarotoxin (Bungarus multicinctus) (UniProt P60615); test: compounds binding labelled alpha-BTX control protein – biochemical, small-molecule microarray, Alexa647 label, 635/667 nm fluorescence, artefact control for SMM control protein annotation, profiling panel (AID 1117); details: alpha-BTX-A647 binding fluorescence, higher = more signal
Sequence of Alpha-bungarotoxin (Bungarus multicinctus) (P60615 whole entry, looked up): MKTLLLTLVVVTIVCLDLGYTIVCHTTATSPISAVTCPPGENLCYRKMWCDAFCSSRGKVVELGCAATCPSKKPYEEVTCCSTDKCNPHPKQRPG

Sequence of Left-right determination factor 2 (Homo sapiens) (O00292 whole entry, looked up): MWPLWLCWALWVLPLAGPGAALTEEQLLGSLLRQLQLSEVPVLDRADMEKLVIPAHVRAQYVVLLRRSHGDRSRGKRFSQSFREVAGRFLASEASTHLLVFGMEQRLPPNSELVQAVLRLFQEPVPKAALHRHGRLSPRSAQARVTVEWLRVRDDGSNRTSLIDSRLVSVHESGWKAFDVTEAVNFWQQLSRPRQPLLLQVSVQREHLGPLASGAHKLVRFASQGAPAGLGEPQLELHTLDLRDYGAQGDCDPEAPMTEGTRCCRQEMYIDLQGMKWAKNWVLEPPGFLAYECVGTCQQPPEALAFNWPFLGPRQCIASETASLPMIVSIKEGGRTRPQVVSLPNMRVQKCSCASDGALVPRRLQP
Sequence of Torsin-1A-interacting protein 1 (Homo sapiens) (Q5JTV8 whole entry, looked up): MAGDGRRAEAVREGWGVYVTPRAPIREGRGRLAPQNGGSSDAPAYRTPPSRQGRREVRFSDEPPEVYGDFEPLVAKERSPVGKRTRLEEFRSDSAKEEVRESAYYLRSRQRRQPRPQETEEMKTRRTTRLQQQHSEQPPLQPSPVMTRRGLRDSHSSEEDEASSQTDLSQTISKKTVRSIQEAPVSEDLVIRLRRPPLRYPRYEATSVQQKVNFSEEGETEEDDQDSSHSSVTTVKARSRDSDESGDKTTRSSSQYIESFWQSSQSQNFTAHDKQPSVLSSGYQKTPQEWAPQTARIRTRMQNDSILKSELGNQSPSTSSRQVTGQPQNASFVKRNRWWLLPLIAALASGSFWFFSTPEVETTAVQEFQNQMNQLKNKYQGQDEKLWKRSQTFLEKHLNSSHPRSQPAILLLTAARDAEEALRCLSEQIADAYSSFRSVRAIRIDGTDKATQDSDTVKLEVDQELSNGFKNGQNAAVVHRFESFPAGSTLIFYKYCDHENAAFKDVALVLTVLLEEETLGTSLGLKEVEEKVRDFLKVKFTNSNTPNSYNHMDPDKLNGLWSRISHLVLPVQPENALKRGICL

Row | SMILES | composite z-score [1] | z-score [2] | composite z-score [3] | composite z-score [4] | composite z-score [5] | composite z-score [6] | composite z-score [7] | composite z-score [8] | composite z-score [9] | composite z-score [10]
1 | CN1C(=O)C2C=CC(C(O)C3=C[C@H]4C[C@@H](C3)C4(C)C)N(Nc3ccc([N+](=O)[O-])cc3[N+](=O)[O-])C2C1=O (stereo not given in full) | 1.41 | -0.474 | 0.258 | 1.72 | 0.616 | 0.0194 | 0.223 | 0.836 | 0.975 | 1.51
2 | COc1cc(NN2C(C(O)c3ccccc3)C=CC3C(=O)N(c4ccccc4)C(=O)C32)cc(OC)c1OC (stereo not given) | 1.49 | -1.28 | 0.265 | 1.36 | -0.356 | 0.216 | 0.302 | 0.539 | 0.804 | 0.585
3 | CN(C)CCCN1C(=O)[C@@]2(c3ccc([N+](=O)[O-])cc3)CC(=O)N(C3CCCCC3)[C@@H]2c2ccc(CO)cc21 | -0.274 | -0.493 | 0.0478 | -0.126 | -0.361 | -0.104 | -0.304 | -0.118 | -1.4 | 0.25
4 | COCCOC(=O)N1C(=O)[C@@]2(c3cc(C#CCCO)ccc31)[C@H](c1ccc(O)cc1)N1[C@H](c3ccccc3)[C@H](c3ccccc3)OC(=O)[C@H]1[C@@H]2C(=O)N1CCCCCCC1 | 0.727 | -0.407 | 0.811 | 1.51 | 0.425 | 0.17 | 0.374 | -0.295 | 2.53 | 1.92
5 | C/C=C/[C@H](CCn1cc([C@H](O)c2ccccc2)nn1)[Si](C)(C)c1ccc(OC)cc1 | -0.0636 | -1.78 | -0.915 | -1.41 | -1.41 | -0.233 | -0.0769 | -0.272 | -0.66 | -0.977
6 | CCOC(=O)C1=CC[C@@H](c2ccccc2)N(S(=O)(=O)c2ccc(C)cc2)[C@H]1c1ccc(C#N)cc1 | 1.2 | -2.11 | -0.266 | 1.95 | 1 | -0.0236 | 0.385 | 0.621 | 1.48 | 1.84
7 | COCCOC(=O)N1C(=O)[C@@]2(c3cc(C#CCCO)ccc31)[C@H](C(=O)NC[C@H](O)c1ccccc1)[C@H]1C(=O)O[C@H](c3ccccc3)[C@H](c3ccccc3)N1[C@@H]2c1ccc(OCCO)cc1 | 1.08 | -0.646 | 0.532 | 1.09 | -0.191 | -0.197 | -0.23 | -0.456 | 0.274 | 0.895
8 | [N-]=[N+]=NCc1ccccc1C[C@]1(C(=O)N2CCOCC2)N=C(c2ccc(OCCCO)cc2)O[C@H]1c1ccccc1 | 1.25 | -3.07 | -0.712 | 1.4 | 0.886 | -0.0203 | 0.207 | -0.376 | 0.68 | 1.02

— PubChem BioAssay
